Measurements: PubChem BioAssay (NCI)
This is part of a sample that, as a whole, favours compounds with a hit. Of some 79,000 tested, about 15% had one in any assay. Active and inactive are the calls of the source. Rule as the data show it: active = growth inhibition above about 70%; inactive = the rest.

Tests used:
[1] = NCI Yeast Anticancer Drug Screen. Data for the wt2 strain (AID 169);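 also: 0% = growth of vehicle-treated yeast cultures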; details: S. cerevisiae wt2 strain growth inhibition, active compounds read high
Procedure, shortened: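 Read-out: growth inhibition versus vehicle-treated control cultures after compound exposure of the yeast strain.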

[2] = NCI Yeast Anticancer Drug Screen. Data for the mlh1 strain (AID 171);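 also: 0% = growth of vehicle-treated control cultures of the same strain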; details: S. cerevisiae mlh1 strain growth inhibition, active compounds read high
Procedure, shortened: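 Read-out: growth inhibition versus vehicle controls. Strain: engineered yeast with a defined DNA repair or cell cycle defect, compound-treated.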

[3] = NCI Yeast Anticancer Drug Screen. Data for the sgs1 strain (AID 173);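 also: 0% = growth of vehicle-only control cultures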; details: S. cerevisiae sgs1 mutant, active compounds read high
Procedure, shortened: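 Read-out: yeast growth inhibition relative to vehicle controls, following compound exposure of a strain with a defined DNA repair/cell cycle alteration.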

[4] = NCI Yeast Anticancer Drug Screen. Data for the mlh1 rad18 strain (AID 175); details: S. cerevisiae mlh1 rad18 strain growth inhibition, active compounds read high
Procedure, shortened: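 Yeast w/ defined DNA-repair lesions; compound exposure; growth vs vehicle controls → % inhibition.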

[5] = NCI Yeast Anticancer Drug Screen. Data for the rad18 strain (AID 177); details: S. cerevisiae rad18 mutant growth inhibition, active compounds read high
Procedure, shortened: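 Readout: growth inhibition vs vehicle controls. Cells: genetically altered yeast strain, DNA repair defect.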

[6] = NCI Yeast Anticancer Drug Screen. Data for the rad52 strain (AID 147);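 also: 0% = growth of vehicle-treated control cultures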; details: S. cerevisiae rad52 mutant growth inhibition, active compounds read high
Procedure, shortened: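 Read-out: growth inhibition versus vehicle-treated controls. Cells were a DNA repair-deficient yeast strain treated with compounds.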

[7] = NCI Yeast Anticancer Drug Screen. Data for the wt1 strain (AID 149);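 also: 0% = growth of vehicle-treated wt1 cultures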; details: S. cerevisiae wt1 strain (SPY 50644) growth inhibition, active compounds read high
Procedure, shortened: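 Growth inhibition read against vehicle controls after compound exposure of the wt1 yeast strain.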

[8] = NCI Yeast Anticancer Drug Screen. Data for the rad50EPP+ strain (AID 151);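 also: 0% = growth of vehicle-treated control cultures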; details: S. cerevisiae rad50 mutant strain, active compounds read high
Procedure, shortened: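 Growth inhibition read against vehicle controls in rad50EPP+ yeast, a strain altered in DNA damage repair, after compound exposure.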

[9] = NCI Yeast Anticancer Drug Screen. Data for the mgt1 strain (AID 153); details: S. cerevisiae mgt1 mutant growth inhibition, active compounds read high
Procedure, shortened: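 mgt1 yeast grown with test compound; read-out is growth inhibition versus vehicle-treated cultures.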

[10] = NCI Yeast Anticancer Drug Screen. Data for the rad50 strain (AID 155);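 also: 0% = growth of vehicle-only cultures of the same strain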; details: S. cerevisiae rad50 strain growth inhibition, active compounds read high
Procedure, shortened: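 Readout: growth inhibition relative to vehicle-treated cultures. Compound exposure was carried out in a genetically defined yeast strain deficient in DNA damage repair.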

[11] = NCI Yeast Anticancer Drug Screen. Data for the mec2-1 strain (AID 157); details: S. cerevisiae mec2-1 strain, active compounds read high
Procedure, shortened: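 Yeast mec2-1 mutant treated with compound. Readout: growth inhibition vs vehicle controls.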

[12] = NCI Yeast Anticancer Drug Screen. Data for the rad14 strain (AID 159);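 also: 0% = growth of vehicle-treated control cultures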; details: S. cerevisiae rad14 strain growth inhibition, active compounds read high
Procedure, shortened: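 Growth inhibition vs vehicle controls; genetically altered yeast strain (DNA damage repair defect) treated with test compounds.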

[13] = NCI Yeast Anticancer Drug Screen. Data for the sgs1 mgt1 strain (AID 161);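 also: 0% = growth of cultures given vehicle only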; details: S. cerevisiae sgs1 mgt1 strain, active compounds read high
Procedure, shortened: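 Read-out: growth inhibition vs vehicle controls. Cells: mutant yeast strain deficient in DNA damage repair.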

[14] = NCI Yeast Anticancer Drug Screen. Data for the CLN2oe strain (AID 163);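 also: 0% = growth of vehicle-only control cultures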; details: S. cerevisiae CLN2oe strain, active compounds read high
Procedure, shortened: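 Read-out: yeast growth inhibition, expressed relative to vehicle-only controls. The strain bears an engineered cell-cycle alteration.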

[15] = NCI Yeast Anticancer Drug Screen. Data for the cln2 rad14 strain (AID 165);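 also: 0% = growth equal to vehicle treated cultures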; details: S. cerevisiae cln2 rad14 strain, active compounds read high
Procedure, shortened: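 cln2 rad14 yeast strain; compound exposure; growth inhibition read vs vehicle controls.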

[16] = NCI Yeast Anticancer Drug Screen. Data for the bub3 strain (AID 167); details: S. cerevisiae bub3 mutant strain, active compounds read high
Procedure, shortened: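 Readout: yeast growth inhibition, expressed relative to vehicle-only wells. The test organism is a mutant strain from a panel with lesions in DNA repair or checkpoint genes.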

[17] = at 5.0 µM (retest, dose inferred, filed as 0.5)
[18] = at 50.0 µM (retest, dose inferred, filed as 5.0)

Measured: growth inhibition

CC(=O)Nc1ccc2c(c1)C(=Nc1ccc(C(=O)O)cc1)c1ccccc1-2
active: [1]; at 100.0 µM 93% | [2]; at 100.0 µM 90% | [3]; at 100.0 µM 95% | [4]; [18] 73% | [4]; at 50.0 µM 91.1% | [5]; at 33.0 µM 85% | [5]; at 100.0 µM 96%
inactive: [1]; at 1.2 µM -2% | [1]; at 3.7 µM -2% | [1]; at 11.0 µM -2% | [1]; at 33.0 µM 9% | [2]; at 1.2 µM -3% | [2]; at 3.7 µM 1% | [2]; at 11.0 µM 2% | [2]; at 33.0 µM 15% | [3]; at 1.2 µM -1% | [3]; at 3.7 µM 2% | [3]; at 11.0 µM 9% | [3]; at 33.0 µM 25% | [4]; [17] -7% | [5]; at 1.2 µM 5% | [5]; at 3.7 µM 15% | [5]; at 11.0 µM 47%

COc1ccc(/C=C/C(=O)C(C)(C)Br)cc1
active: [6]; at 3.7 µM 89% | [6]; at 11.0 µM 95% | [6]; at 33.0 µM 97% | [6]; at 100.0 µM 98% | [8]; at 1.2 µM 79% | [8]; at 3.7 µM 93% | [8]; at 11.0 µM 96% | [8]; at 33.0 µM 97% | [8]; at 100.0 µM 98% | [9]; at 100.0 µM 71% | [10]; at 3.7 µM 74% | [10]; [17] 75% | [10]; at 11.0 µM 88% | [10]; at 33.0 µM 93% | [10]; [18] 96% | [10]; at 50.0 µM 94.5% | [10]; at 100.0 µM 96% | [11]; at 3.7 µM 71% | [11]; at 11.0 µM 96% | [11]; at 33.0 µM 97% | [11]; [18] 98% | [11]; at 50.0 µM 96.6% | [11]; at 100.0 µM 97% | [12]; at 11.0 µM 93% | [12]; at 33.0 µM 96% | [12]; at 100.0 µM 99% | [13]; [17] 86% | [13]; [18] 97% | [13]; at 50.0 µM 93.7% | [14]; at 100.0 µM 89% | [15]; [18] 92% | [15]; at 50.0 µM 91.5% | [16]; [18] 99% | [16]; at 50.0 µM 73.3% | [16]; at 100.0 µM 82% | [1]; at 100.0 µM 89% | [2]; at 100.0 µM 94% | [3]; at 3.7 µM 87% | [3]; at 11.0 µM 91% | [3]; at 33.0 µM 92% | [3]; at 100.0 µM 95% | [4]; [17] 89% | [4]; [18] 99% | [4]; at 50.0 µM 94.4% | [5]; at 1.2 µM 96% | [5]; at 3.7 µM 97% | [5]; at 11.0 µM 97% | [5]; at 33.0 µM 97% | [5]; at 100.0 µM 98%
inactive: [6]; at 1.2 µM 45% | [7]; at 1.2 µM 4% | [7]; at 3.7 µM 12% | [7]; at 11.0 µM 15% | [7]; at 33.0 µM 19% | [7]; at 100.0 µM 33% | [9]; at 1.2 µM 0% | [9]; at 3.7 µM 9% | [9]; at 11.0 µM 18% | [9]; at 33.0 µM 27% | [10]; at 1.2 µM 41% | [11]; at 1.2 µM 24% | [11]; [17] 11% | [12]; at 1.2 µM 28% | [12]; at 3.7 µM 69% | [14]; at 1.2 µM 0% | [14]; at 3.7 µM 3% | [14]; at 11.0 µM 20% | [14]; at 33.0 µM 36% | [15]; [17] 52% | [16]; at 1.2 µM -9% | [16]; at 3.7 µM -7% | [16]; [17] 26% | [16]; at 11.0 µM 4% | [16]; at 33.0 µM 25% | [1]; at 1.2 µM 2% | [1]; at 3.7 µM 10% | [1]; at 11.0 µM 26% | [1]; at 33.0 µM 37% | [2]; at 1.2 µM 5% | [2]; at 3.7 µM 19% | [2]; at 11.0 µM 33% | [2]; at 33.0 µM 54% | [3]; at 1.2 µM 69%

NNC(=O)CCc1ccc2ccc3ccccc3c2c1
active: [4]; at 50.0 µM 71.3%
inactive: [6]; at 1.2 µM -1% | [6]; at 3.7 µM -3% | [6]; at 11.0 µM 1% | [6]; at 33.0 µM 13% | [6]; at 100.0 µM 52% | [7]; at 1.2 µM 1% | [7]; at 3.7 µM 3% | [7]; at 11.0 µM 3% | [7]; at 33.0 µM 3% | [7]; at 100.0 µM 18% | [8]; at 1.2 µM 2% | [8]; at 3.7 µM 4% | [8]; at 11.0 µM 15% | [8]; at 33.0 µM 34% | [8]; at 100.0 µM 58% | [9]; at 1.2 µM -2% | [9]; at 3.7 µM -3% | [9]; at 11.0 µM -5% | [9]; at 33.0 µM -4% | [9]; at 100.0 µM 23% | [10]; at 1.2 µM 0% | [10]; at 3.7 µM -4% | [10]; [17] -13% | [10]; at 11.0 µM 9% | [10]; at 33.0 µM 7% | [10]; [18] 7% | [10]; at 50.0 µM 28.1% | [10]; at 100.0 µM 58% | [11]; at 1.2 µM -1% | [11]; at 3.7 µM -1% | [11]; [17] -1% | [11]; at 11.0 µM 0% | [11]; at 33.0 µM 2% | [11]; [18] 2% | [11]; at 50.0 µM -10.2% | [11]; at 100.0 µM 50% | [12]; at 1.2 µM -4% | [12]; at 3.7 µM -2% | [12]; at 11.0 µM -3% | [12]; at 33.0 µM -4% | [12]; at 100.0 µM 40% | [13]; [17] -6% | [13]; [18] -14% | [13]; at 50.0 µM 20.1% | [14]; at 1.2 µM -10% | [14]; at 3.7 µM -15% | [14]; at 11.0 µM -17% | [14]; at 33.0 µM -3% | [14]; at 100.0 µM 60% | [15]; [17] -28% | [15]; [18] -15% | [15]; at 50.0 µM 24.6% | [16]; at 1.2 µM -8% | [16]; at 3.7 µM -4% | [16]; [17] -11% | [16]; at 11.0 µM -33% | [16]; at 33.0 µM 19% | [16]; [18] 54% | [16]; at 50.0 µM 37.2% | [16]; at 100.0 µM 58% | [1]; at 1.2 µM -1% | [1]; at 3.7 µM -1% | [1]; at 11.0 µM 2% | [1]; at 33.0 µM 6% | [1]; at 100.0 µM 32% | [2]; at 1.2 µM 6% | [2]; at 3.7 µM 3% | [2]; at 11.0 µM 5% | [2]; at 33.0 µM 9% | [2]; at 100.0 µM 48% | [3]; at 1.2 µM 6% | [3]; at 3.7 µM 8% | [3]; at 11.0 µM 17% | [3]; at 33.0 µM 22% | [3]; at 100.0 µM 52% | [4]; [17] -10% | [4]; [18] 22% | [5]; at 1.2 µM 17% | [5]; at 3.7 µM 15% | [5]; at 11.0 µM -8% | [5]; at 33.0 µM 38% | [5]; at 100.0 µM 66%
